D2 PAM-1: human D2 receptor positive allosteric modulation; AID 624464; DiscoveRx D2 beta-arrestin cells, luminescence, 90 min; 100% = 57 uM dopamine signal; hit rate 0.23% among 360,000; potentiation, % (concentration not given with the values); P14416; in the data active = potentiation above about 50%
Target sequence (P14416 whole entry, looked up): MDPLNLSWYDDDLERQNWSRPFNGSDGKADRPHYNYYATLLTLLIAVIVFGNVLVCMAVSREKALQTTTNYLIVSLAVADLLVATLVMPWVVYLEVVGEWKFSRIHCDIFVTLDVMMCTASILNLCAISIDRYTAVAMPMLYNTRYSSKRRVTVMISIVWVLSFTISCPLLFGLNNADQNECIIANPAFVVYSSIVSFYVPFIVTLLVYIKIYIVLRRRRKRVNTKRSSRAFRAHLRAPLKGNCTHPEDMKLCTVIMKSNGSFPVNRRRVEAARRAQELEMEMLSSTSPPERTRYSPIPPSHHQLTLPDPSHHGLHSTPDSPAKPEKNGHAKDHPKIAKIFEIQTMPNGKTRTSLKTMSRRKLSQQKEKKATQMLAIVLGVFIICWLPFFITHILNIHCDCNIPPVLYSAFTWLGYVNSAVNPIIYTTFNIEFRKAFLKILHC
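PathHunter D2 cells, attached overnight at 37 deg C, received compound in DMSO plus dopamine at EC20 (50 nM final) for 90 min at 37 deg C. Beta-arrestin recruitment was read as luminescence after 1 h with detection reagent at ambient temperature.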
D2 ag-1: agonists of human D2 dopamine receptor (beta-arrestin); P14416; DiscoveRx PathHunter D2 beta-arrestin, luminescence, 90 min; 100% = 57 uM dopamine signal; activation, % (no concentration beside the values); hit rate 0.084% among 360,000; AID 624465; in the data active = activation above about 40%
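DiscoveRx PathHunter D2 beta-arrestin cells (2,100/well) attached overnight, then compound-stimulated 90 min at 37 C in HBSS/10 mM HEPES/0.1% Tween-20 buffer; beta-galactosidase complementation read by luminescence after 1 h at ambient temperature. Dopamine 57 uM final (EC100) as control.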
D2 ag-2: agonists of human D2 dopamine receptor. HEK293 T-REx D2 cells, calcium flux agonist mode. activation, % at 2 µM. hit rate 0.53% among 340,000. AID 485358;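 active = activation over 3 SD above normal in the single-dose calcium agonist read, cut at about 30% in these data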; note: 0% is about no effect
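In this primary screen, compounds producing a positive calcium signal within 180 s of addition to tetracycline-induced, force-coupled HEK293 Trex D2 cells are flagged; cells are dye-loaded with a no-wash calcium kit beforehand.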
D2 antagonist: antagonists of human D2 dopamine receptor; hit rate 2% among 340,000; HEK293 TREx D2 cells, calcium flux, dopamine EC80; inhibition, % at 10 µM; P14416; in the data active = inhibition above about 30%; inactive = below that, where a call was filed; note: 0% is about no effect
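Compounds are added to dye-loaded, induced HEK293 T-REx cells coupled to calcium release via D2; after a 3 min kinetic read an EC80 dopamine stimulus is given and fluorescence is recorded for 3 more min.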
D2 PAM-2: D2 dopamine receptor (human) potentiation | P14416 | HEK293 T-REx D2, calcium flux, EC20 dopamine potentiation | potentiation, % at 10 µM | hit rate 0.34% among 340,000;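 active = potentiation over 3 SD above the plate norm, cut at about 30% in these data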; note: 0% is about no effect
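Primary screen. Calcium kinetics in induced HEK293 T-REx D2 cells: compound pre-addition 180 s, EC20 dopamine, 180 s more.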
Starred values were filed as active, the others as inactive. A selection: hits, their analogues and other compounds. The true share with any hit is near 2.4%.

What do the screens show for `O=C(C1CCN(S(=O)(=O)c2ccc(Cl)cc2)CC1)N1CCCCCCC1`?
D2 PAM-1: -10; D2 ag-1: -1; D2 ag-2: -1; D2 antagonist: 9; D2 PAM-2: -2

Results for C/C(Cn1cnc([N+](=O)[O-])n1)=N\NC(=O)c1ccccc1O ?
D2 PAM-1: -9; D2 ag-1: 7; D2 ag-2: 0; D2 antagonist: 0; D2 PAM-2: 3

Results for COc1cccc(NC(=O)N2C3CCCC2CC(NC(=O)C2CC2)C3)c1 (centres undefined) ?
D2 PAM-1: -4; D2 ag-1: -4; D2 ag-2: 1; D2 antagonist: 34*; D2 PAM-2: -11

Results for CN(C)CC/C=C1/c2ccccc2Sc2ccc(Cl)cc21 ?
D2 PAM-1: -36; D2 ag-1: -6; D2 ag-2: -1; D2 antagonist: 103*; D2 PAM-2: -26

What do the screens show for `Cc1c(Cl)cccc1NC(=O)CCN1CCCCCC1`?
D2 PAM-1: -29; D2 ag-1: -3; D2 ag-2: 0; D2 antagonist: 21; D2 PAM-2: -17

Results for FC(F)(F)c1ccccc1NC(=S)NC1CCN(Cc2ccccc2)CC1 ?
D2 PAM-1: -34; D2 ag-1: -3; D2 ag-2: 1; D2 antagonist: 115*; D2 PAM-2: -26

Results for CCSc1oc(-c2ccco2)nc1S(=O)(=O)c1ccc(F)cc1 ?
D2 PAM-1: -7; D2 ag-1: -3; D2 ag-2: 0; D2 antagonist: -7; D2 PAM-2: 16

How did Cc1ccc(/C(CSc2nccn2-c2ncc(C(F)(F)F)cc2Cl)=N\O)cc1 do in these assays?
D2 PAM-1: -19; D2 ag-1: 2; D2 ag-2: 0; D2 antagonist: 16; D2 PAM-2: -6

What do the screens show for `Cc1c(C(=O)NCCN(C)C)oc2ccc(S(=O)(=O)N3CCC4(CC3)OCCO4)cc12`?
D2 PAM-1: -2; D2 ag-1: 0; D2 ag-2: 1; D2 antagonist: 33*

How did CCC1CCCCN1C(=O)COc1cccc2c1CCN(C)C2=O (centres undefined) do in these assays?
D2 PAM-1: -7; D2 ag-1: -2; D2 ag-2: -1; D2 antagonist: -9; D2 PAM-2: 4

How did CCNC(=S)NC1CC2CCCC(C1)N2Cc1ccc(C)cc1 (centres undefined) do in these assays?
D2 PAM-1: -76; D2 ag-1: -3; D2 ag-2: 1; D2 antagonist: 82*; D2 PAM-2: -20

Results for N#CCCN(C(=O)COC(=O)c1nc(Cl)ccc1Cl)c1ccccc1 ?
D2 PAM-1: 2; D2 ag-1: -6; D2 ag-2: -1; D2 antagonist: 13; D2 PAM-2: -1

What do the screens show for `O=C(CN1CCC(NC(=O)C2CC2)CC1)Nc1cccc(F)c1`?
D2 PAM-1: -19; D2 ag-1: -3; D2 ag-2: 0; D2 antagonist: 31*; D2 PAM-2: -21

What do the screens show for `Cc1cc(NC(=O)C2CCN(S(=O)(=O)Cc3ccccc3)CC2)ccc1-n1cnnn1`?
D2 PAM-1: 6; D2 ag-1: -2; D2 ag-2: 1; D2 antagonist: 30*; D2 PAM-2: 1

Results for COC(=O)CSc1nc2c(c(=O)n(C)c(=O)n2C)n1CCC(C)C ?
D2 PAM-1: -10; D2 ag-1: 0; D2 ag-2: -1; D2 antagonist: 5; D2 PAM-2: 2

Results for CCCS(=O)(=O)N1CCCC(C(=O)NCCCOCC)C1 (centres undefined) ?
D2 PAM-1: 1; D2 ag-1: 1; D2 ag-2: 0; D2 antagonist: -4; D2 PAM-2: -1

What do the screens show for `Cc1ccccc1C(=O)Nc1ccnn1C1CCN(Cc2ccncc2)CC1`?
D2 PAM-1: 3; D2 ag-1: -5; D2 ag-2: 1; D2 antagonist: 31*; D2 PAM-2: -18

What do the screens show for `CCCN1C(=O)c2ccc(C(=O)Nc3ccc4c(c3)OCO4)cc2C1=O`?
D2 PAM-1: -2; D2 ag-1: -4; D2 ag-2: 0; D2 antagonist: 6; D2 PAM-2: -11

Results for C/C(Cn1nnc([N+](=O)[O-])n1)=N\NC(=O)c1ccc(O)cc1O ?
D2 PAM-1: 59*; D2 ag-1: inconclusive; D2 ag-2: 6; D2 antagonist: 13; D2 PAM-2: 3

Screening results as filed in PubChem BioAssay.
